Compounds with a hit are over-represented: about 5.4% of the library has one in this group of screens.
Beta cell apopt = blocks beta cell apoptosis. INS-1E cytokine-induced death, ATP luminescence, 48 h; percent of positive-control rescue, neutral wells zero. protection from apoptosis, % (concentration not given with the values). 300,000 tested, 0.8% active. AID 435005;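 active = Every replicate reaches about 75%, or at least half do and their mean reaches it too, limit read from the data; inconclusive = At least half of replicates reach the limit but their mean does not; inactive = Under half of replicates reach the limit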;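 note: higher means more ATP so stronger rescue from cytokine killing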
CSC inhib = blocks cancer stem cells. 300,000 tested, 1.1% active. cancer stem cell-like cells viability, luminescence. AID 2717. inhibition, % at 7.5 µM; in the data active = inhibition above about 75%; inconclusive = no clear call, values can overlap the other calls; tested in HMLE shEcad cells
SKKanGAS inh = SKKanGAS growth inhibition. 300,000 tested, 1.3% active. inhibition, % at 7.5 µM. S. pyogenes SKKanGAS, kanamycin growth, BacTiter-Glo, 6 h. AID 1662;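 active = mean replicate score, as percent of positive control median, at least 50; inconclusive = mean below 50 but one replicate at or above 50; inactive = mean and every replicate below 50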;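 note: strain carries kanamycin resistance gene driven by streptokinase promoter and grows in 40 µg/ml kanamycin; loss of luminescence reflects streptokinase promoter inhibition or plain growth inhibition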
MPTP block = blocks calcium-induced mitochondrial swelling; isolated mouse mitochondria, Ca2+ swelling absorbance, 30 min; inhibition, % at 10 µM; 360,000 tested, 1.4% active; AID 602449;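 active = inhibition of 50% or more, scaled per plate between neutral and stimulator controls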
Calb FLC = C. albicans growth modulation with fluconazole; 300,000 tested, 0.57% active; C. albicans CaCi-2 (fluconazole-resistant clinical isolate) + fluconazole, Alamar Blue growth, 48 h; AID 1979; growth inhibition, % (test concentration not listed);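 active = growth inhibition above about 58% in most replicates, limit read from the data, passing the limit was not always enough; inconclusive = exactly half the replicates above a set limit; inactive = most replicates below a set limit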;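 note: all wells also contain fluconazole at 8 µg/ml as a sub-toxic cotreatment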
Mdm2-MdmX inh = inhibitors of human Mdm2/MdmX interaction. O15151+Q00987. SaOS-2 split-luciferase Mdm2/MdmX complementation, luminescence. inhibition, % at 8 µM. 330,000 tested, 3% active. AID 485346;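 active = inhibition of at least 50% at 8 µM in the primary screen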
Target sequence (O15151 whole entry, looked up): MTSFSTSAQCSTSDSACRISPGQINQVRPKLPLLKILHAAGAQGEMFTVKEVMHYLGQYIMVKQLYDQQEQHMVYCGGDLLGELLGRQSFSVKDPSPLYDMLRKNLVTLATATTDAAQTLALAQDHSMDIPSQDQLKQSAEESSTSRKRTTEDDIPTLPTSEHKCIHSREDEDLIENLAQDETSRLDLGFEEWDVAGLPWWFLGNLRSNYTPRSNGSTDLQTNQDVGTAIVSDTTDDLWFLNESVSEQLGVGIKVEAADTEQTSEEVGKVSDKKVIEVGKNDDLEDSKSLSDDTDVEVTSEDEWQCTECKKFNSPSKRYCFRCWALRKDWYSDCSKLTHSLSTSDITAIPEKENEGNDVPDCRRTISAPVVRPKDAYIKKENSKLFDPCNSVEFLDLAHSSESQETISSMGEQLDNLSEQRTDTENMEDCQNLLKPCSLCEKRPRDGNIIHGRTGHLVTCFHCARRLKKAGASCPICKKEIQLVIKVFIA
Target sequence (Q00987 whole entry, looked up): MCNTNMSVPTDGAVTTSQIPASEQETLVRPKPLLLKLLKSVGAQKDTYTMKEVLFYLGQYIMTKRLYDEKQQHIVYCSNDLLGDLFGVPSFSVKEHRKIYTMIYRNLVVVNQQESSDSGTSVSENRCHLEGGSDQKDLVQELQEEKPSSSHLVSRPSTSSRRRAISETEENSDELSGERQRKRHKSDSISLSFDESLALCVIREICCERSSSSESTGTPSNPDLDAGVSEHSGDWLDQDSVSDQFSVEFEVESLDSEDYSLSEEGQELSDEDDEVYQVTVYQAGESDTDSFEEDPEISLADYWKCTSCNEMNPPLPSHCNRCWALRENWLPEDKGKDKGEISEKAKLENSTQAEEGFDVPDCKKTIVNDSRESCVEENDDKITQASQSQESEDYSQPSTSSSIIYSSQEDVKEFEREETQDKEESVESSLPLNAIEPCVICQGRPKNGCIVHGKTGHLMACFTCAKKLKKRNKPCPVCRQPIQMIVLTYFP
Mdm2-MdmX conf = confirmation of human Mdm2/MdmX interaction inhibitors; shares compounds with Mdm2-MdmX inh; Mdm2-MdmX binding, luminescent assay; inhibition, % at 8 µM; 10,000 tested, 55% active; in the data active = inhibition above about 40%
Full FLuc ctr = full-length luciferase inhibition in Mdm2/MdmX counter-screen. 6,200 tested, 77% active. inhibition, % at 8 µM. AID 504607. shares compounds with Mdm2-MdmX inh. SaOS-2 full-length luciferase counterscreen, luminescence;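 active = mean inhibition at 8 µM reaching about 37%, which flags the compound as non-specific, limit read from the data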;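 note: p53-null SaOS-2 cells with luciferase driven by a doxycycline-inducible promoter; compound on cells about two nights before reading with doxycycline added after day one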
Large screens that a line does not name were inactive (follow-up assays come after a bar, where shown).

O=C(CN1C(=O)c2ccccc2S1(=O)=O)Nc1ccc(S(=O)(=O)N2CCCCCC2)cc1	none (no result: CSC inhib)
CN(C)CCCN(C(=O)c1cc(-c2cccs2)nc2ccccc12)c1nc2c(F)cccc2s1	Mdm2-MdmX inh 57 (no result: Beta cell apopt) | Mdm2-MdmX conf inactive
COc1cccc(CC(=O)OCC(=O)c2cc(OC)ccc2OC)c1	none (no result: CSC inhib, SKKanGAS inh, Calb FLC)
COc1ccc2[nH]c3c(N4CCN(Cc5ccc6c(c5)OCO6)CC4)ncnc3c2c1	Mdm2-MdmX inh 57 | Mdm2-MdmX conf inactive
COc1cccc(/C=N/NC(=O)c2nnn(-c3nonc3N)c2CN(C)c2ccccc2)c1	none
C=C1CCC[C@]2(C)C[C@H]3OC(=O)C(CNC(C)(CO)CO)[C@H]3CC12 (stereo partly specified)	Mdm2-MdmX inh 63.1 | Mdm2-MdmX conf inactive | Full FLuc ctr 54.9
Nc1ccc(N(CCO)CCO)cc1	none
CCCOc1ccc(CCCN=C(N)N)cc1Cl	Mdm2-MdmX inh 52 | Mdm2-MdmX conf inactive
Cc1cccc(CS(=O)(=O)c2ncc(Cl)c(C(=O)Nc3nnc(C(C)C)s3)n2)c1	CSC inhib 107.3, Mdm2-MdmX inh 96.3 | Mdm2-MdmX conf 87.8 | Full FLuc ctr 50.2
COc1ccc(N=c2oc3ccc(OC)cc3cc2-c2nc3ccccc3[nH]2)cc1	Mdm2-MdmX inh 92.7 | Mdm2-MdmX conf inactive
Cc1ccc(-n2c(=O)[nH]c3ncccc3c2=O)cc1	none (no result: Beta cell apopt)
COc1cccc(C(C)(O)c2nc(-c3ccc4ccccc4c3)cs2)c1 (stereo unspecified)	none (no result: Beta cell apopt, CSC inhib, SKKanGAS inh, Calb FLC, Mdm2-MdmX inh)
CC(=Cc1ccccc1)C=C1SC(=S)N(CCCC(=O)Nc2ccc(C(=O)O)cc2)C1=O	none (no result: Beta cell apopt, CSC inhib, SKKanGAS inh, Calb FLC, Mdm2-MdmX inh)
CCCCN(CCCC)c1nc(-c2ccncc2)nc2ccccc12	CSC inhib 101.1, SKKanGAS inh 97.0, Mdm2-MdmX inh 55.7 (no result: Beta cell apopt) | Mdm2-MdmX conf inactive
COc1ccc(C2CC(c3cccc(Br)c3)=NN2c2ccc(S(N)(=O)=O)cc2)cc1 (stereo unspecified)	Mdm2-MdmX inh 57 (no result: Beta cell apopt, CSC inhib, SKKanGAS inh, Calb FLC) | Mdm2-MdmX conf inactive
COc1ccc(NC(=O)COC(=O)c2ccc(OCc3ccccc3Cl)c(OC)c2)c(OC)c1	Mdm2-MdmX inh 61.2 | Mdm2-MdmX conf inactive
Cc1cccc(NC(=O)c2ccc(F)c(S(=O)(=O)NCc3ccco3)c2)c1	none
O=C(CN1C(=O)NC2(CCCC2)C1=O)N1CCN(S(=O)(=O)c2cccc(F)c2)CC1	none (no result: CSC inhib)
COc1ccc(-c2oc3ncnc(NCCCN4CCOCC4)c3c2-c2ccc(OC)cc2)cc1	Mdm2-MdmX inh 60 | Mdm2-MdmX conf inactive
CCC12C(=O)C(CC)(C(c3ccccc3)=C1c1ccccc1)[C@@H]1C(=O)N(c3ccccc3)C(=O)C12 (stereo partly specified)	Mdm2-MdmX inh 54 | Mdm2-MdmX conf 65 | Full FLuc ctr 59
Cc1cc(Cl)c2oc(C(=O)NCC(C)(C)N3CCOCC3)c(C)c2c1	none
CC(=O)NNC(=O)CN1C(=O)/C(=C/c2ccccc2)SC1=S	none
Cn1cc(CCC(=O)N2CCCC(CCC(=O)NCc3ccc(F)c(F)c3)C2)cn1 (stereo unspecified)	none (no result: CSC inhib)
Cc1cc(C)c(C(=O)C(C)OC(=O)Cc2n[nH]c(=O)c3ccccc23)cc1C (stereo unspecified)	none
CSCCC(NC(=O)c1ccc(C(C)(C)C)cc1)C(=O)OCC(=O)N1CCCC1=O (stereo unspecified)	none (no result: CSC inhib, SKKanGAS inh, Calb FLC)
COc1cc(OC)c(OC)cc1C=Cc1ccc2ccccc2n1	none (no result: Beta cell apopt, CSC inhib, SKKanGAS inh, Calb FLC, Mdm2-MdmX inh)
CCN1C(=NCc2ccco2)N[C@@H](c2cccc(C(F)(F)F)c2)C(C(=O)OC)=C1C	Mdm2-MdmX inh 56 (no result: CSC inhib, SKKanGAS inh, Calb FLC) | Mdm2-MdmX conf inactive
Cc1cc(C)nc(NS(=O)(=O)c2ccc(N3C(=O)c4ccccc4C3=O)cc2)n1	none
CCN(C(=O)CN1C(=O)S/C(=C\c2ccc(Cl)cc2)C1=O)C1CCS(=O)(=O)C1 (stereo unspecified)	none
Cc1ccccc1NCC(=O)N/N=C\c1ccc2c(c1)OCO2	none
CCOC(=O)C1=C(CC)Nc2ccccc2N=C1NC(=O)c1oc2ccccc2c1C	SKKanGAS inh inconclusive
Oc1[nH]c2ccccc2c1N=NC(=S)N1CCOCC1	Beta cell apopt 83, SKKanGAS inh 77, Mdm2-MdmX inh 97 | Mdm2-MdmX conf 88 | Full FLuc ctr inactive
O=C(COc1ccccc1)Nc1nnc(-c2ccc(F)cc2)o1	none
COC1(OC)C=CC(=O)C=C1NC(=O)c1ccccc1OC(C)=O	Mdm2-MdmX inh 82 | Mdm2-MdmX conf 66 | Full FLuc ctr inactive
CC(CCc1ccccc1)NC(=O)c1cccc([N+](=O)[O-])c1 (stereo unspecified)	none
COc1ccc(C2c3ccc4ccccc4c3Oc3ncn(CCO)c(=N)c32)cc1 (stereo unspecified)	Mdm2-MdmX inh 97 | Mdm2-MdmX conf 51 | Full FLuc ctr 76
Cc1ccc(S(=O)(=O)N2c3ccccc3-c3c(ssc3=S)C2(C)C)cc1	none
O=C(Nc1cccc(S(=O)(=O)NCc2ccco2)c1)c1cc(-c2ccccc2)nc2ccccc12	Mdm2-MdmX inh 52 | Mdm2-MdmX conf inactive
C=CC[C@H](CC(=O)N(CCO)Cc1ccccc1)C(=O)N[C@H](COC(=O)[C@@H](CC=C)Cc1ccc(F)cc1)Cc1c[nH]c2ccccc12	Mdm2-MdmX inh 85.9 (no result: SKKanGAS inh, Calb FLC) | Mdm2-MdmX conf inactive | Full FLuc ctr 71.2
CS(=O)(=O)c1ccc2nnn(OCC(=O)Nc3ccc(Br)cc3Br)c2c1	none
O=C(OCn1ncc(Br)c(Br)c1=O)c1ccccc1Cl	Beta cell apopt 112, Mdm2-MdmX inh 99 | Mdm2-MdmX conf 98 | Full FLuc ctr inactive
C/C=C(\C)C(=O)OC1CC(C)(C)C[C@H]2C3=CC[C@@H]4[C@@]5(C)CCC(O[C@@H]6O[C@@H](C(=O)O)[C@@H](O)C(O[C@@H]7OC[C@H](O)[C@@H](O)[C@@H]7O[C@@H]7OC(CO)C(O)[C@@H](O)[C@@H]7O)C6O[C@@H]6OC(CO)C(O)C(O)C6O)[C@@](C)(CO)[C@@H]5CC[C@]4(C)[C@]3(C)CC(O)[C@@]12CO (stereo partly specified)	Mdm2-MdmX inh 55 (no result: CSC inhib, SKKanGAS inh, Calb FLC) | Mdm2-MdmX conf inactive | Full FLuc ctr 48
COc1ccc(OC)c(/C=C/C(=O)N2CCCc3ccccc32)c1	none
CCc1nc2c(OCc3ccccc3OC)cccn2c1N(C)C(=O)C(C)C	none (no result: Beta cell apopt, CSC inhib, SKKanGAS inh, Calb FLC, Mdm2-MdmX inh)
CCc1ccc(NC(=O)CSc2ccc(-c3ccccn3)nn2)cc1	Beta cell apopt 86, Mdm2-MdmX inh 71 | Mdm2-MdmX conf 45 | Full FLuc ctr 73
Cc1ccc2c(c1)C(=O)C(=O)N2CC1COc2ccccc2O1 (stereo unspecified)	none
CC1=CC(=O)C=C(C)C1=NOc1ccccc1[N+](=O)[O-]	Mdm2-MdmX inh 72 | Mdm2-MdmX conf inactive
CCCCn1c(SCC(=O)N2c3ccccc3Sc3ccccc32)nc2c1c(=O)n(C)c(=O)n2C	Mdm2-MdmX inh 59 | Mdm2-MdmX conf inactive

Screening results from PubChem.
